Compound activity (PubChem BioAssay)
This is a sample that favours compounds with a hit; in the whole collection about 3.4% have one here.
TWEAK-Fn14 inh – TWEAK-Fn14 signaling inhibition; actives 2% (n = 360,000); inhibition, % at 10 µM; AID 1159606; TWEAK-stimulated Fn14 reporter cells, luciferase luminescence, 8 h; in the data active = inhibition above about 50%
TRPM1 prom inh – inhibitors of MITF-driven TRPM1 promoter in melanoma cells; SK-MEL-5 TRPM1 promoter luciferase, 24 h; inhibition, % at 12.5 µM; actives 0.83% (n = 330,000);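 active = mean inhibition across replicates of 60% or more, whatever share of single replicates reaches that level; inconclusive = some that reach 60%, reason not given; inactive = mean inhibition across replicates below 60%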
HIF-2a inh – blocks HIF-2a reporter activity; inhibition, % at 18.8 µM; actives 0.72% (n = 360,000); 786-0 RCC cells HIF-2a reporter, luciferase luminescence, overnight;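 active = inhibition of the luminescence signal of 40% or more relative to plate controls, in a single-dose primary screen at 18.75 µM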
Shn3 inh set2 – reduces Shn3 3'UTR luciferase signal in osteoblasts; Clone20 osteoblast Shn3 3'UTR firefly luciferase, 24 h; inhibition, % at 12.5 µM; actives 0.52% (n = 360,000); AID 588674;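 active = mean inhibition of at least 75% with every replicate also reaching 75%; inconclusive = mean inhibition at least 75% but some replicate below; inactive = mean inhibition below 75%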
EBV LMP1 NFkB – Epstein-Barr LMP1 NF-kappaB reporter inhibition | actives 0.69% (n = 350,000) | inhibition, % at 12.5 µM | LMP1-induced NF-kappaB luciferase reporter cells, luminescence; in the data active = inhibition above about 41%; inconclusive = no clear call, values can overlap the other calls
TROY NFkB inh – blocks TROY-dependent signaling in reporter cells. Q293 LMP1-TROYcd NF-kB luciferase reporter, 4 h. inhibition, % at 10 µM. actives 0.98% (n = 360,000);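 active = compounds whose plate-normalised and pattern-corrected inhibition of the luciferase reporter signal at the single screening dose is 50% or more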
A number is an active result.

For O=C(Nc1cccc(S(=O)(=O)N2CCCCC2)c1)c1ccccc1NS(=O)(=O)c1ccc(F)cc1 the results were TWEAK-Fn14 inh 58.0, TRPM1 prom inh inactive, HIF-2a inh inactive, Shn3 inh set2 inactive, EBV LMP1 NFkB inactive and TROY NFkB inh 54.1.
`CSc1ncnc2c1ncn2CCCN1CCN(c2ncccn2)CC1` gave TWEAK-Fn14 inh inactive, HIF-2a inh inactive, Shn3 inh set2 inactive, EBV LMP1 NFkB inactive and TROY NFkB inh inactive.
For CC1CCN(c2nc3ccc(C(=O)O)cc3s2)CC1 the results were TWEAK-Fn14 inh 96, TRPM1 prom inh 90, HIF-2a inh 89, Shn3 inh set2 inactive, EBV LMP1 NFkB 63 and TROY NFkB inh inactive.
Screening CC(C)c1nc(NCCO)c(C#N)c2c1CCCC2 returned TWEAK-Fn14 inh 61, TRPM1 prom inh inactive, HIF-2a inh inactive, Shn3 inh set2 inactive, EBV LMP1 NFkB inactive and TROY NFkB inh 51.
Screening CCc1ccc(NC(=O)c2ccc(NC3=NC4CS(=O)(=O)CC4S3)cc2)cc1 (stereo unspecified) returned TWEAK-Fn14 inh inactive, TRPM1 prom inh inactive, HIF-2a inh inactive, Shn3 inh set2 inactive, EBV LMP1 NFkB inactive and TROY NFkB inh inactive.
For Cc1ccc2nc(NC(=S)NC(=O)c3ccco3)sc2c1 the results were TWEAK-Fn14 inh inactive, TRPM1 prom inh inactive, HIF-2a inh inactive, Shn3 inh set2 inactive, EBV LMP1 NFkB inactive and TROY NFkB inh inactive.
CCn1c(=NC(=O)c2ccc(S(=O)(=O)N3CCOCC3)cc2)sc2cccc(OC)c21 was read as TWEAK-Fn14 inh 59.7, TRPM1 prom inh inactive, HIF-2a inh inactive, EBV LMP1 NFkB inactive and TROY NFkB inh inactive.
CC(C(=O)OCC(=O)Nc1ccccc1OC(F)F)N1C(=O)C2CC=CCC2C1=O (stereo unspecified) was read as TWEAK-Fn14 inh inactive, HIF-2a inh inactive, Shn3 inh set2 inactive, EBV LMP1 NFkB inactive and TROY NFkB inh inactive.
For Cc1ccc(C(NC(=O)Nc2ccccn2)C(Cl)(Cl)Cl)cc1F (stereo unspecified) the results were TWEAK-Fn14 inh inactive, TRPM1 prom inh inactive, HIF-2a inh inactive, Shn3 inh set2 inactive, EBV LMP1 NFkB inactive and TROY NFkB inh inactive.
`CN(C)/N=C/c1ccc(Sc2ccc([N+](=O)[O-])cc2[N+](=O)[O-])o1` gave TWEAK-Fn14 inh inactive, TRPM1 prom inh inactive, HIF-2a inh inactive, Shn3 inh set2 inactive, EBV LMP1 NFkB inactive and TROY NFkB inh inactive.
COc1ccc(C=CC(=O)c2ccc(OC)c(OC)c2)cc1O was read as TWEAK-Fn14 inh inactive, HIF-2a inh inactive, Shn3 inh set2 inactive, EBV LMP1 NFkB inactive and TROY NFkB inh inactive.
For CC(NC(=O)COc1ccc(S(=O)(=O)N2CCCC2)cc1)c1ccccc1 (stereo unspecified) the results were TWEAK-Fn14 inh inactive, TRPM1 prom inh inactive, HIF-2a inh inactive, Shn3 inh set2 inactive, EBV LMP1 NFkB inactive and TROY NFkB inh inactive.
For CC(C)C(=O)OCC(=O)NCc1ccccc1Cl the results were TWEAK-Fn14 inh inactive, TRPM1 prom inh inactive, HIF-2a inh inactive, Shn3 inh set2 inactive, EBV LMP1 NFkB inactive and TROY NFkB inh inactive.
For O=C(O)c1cccc(-c2nnn(Cc3ccccc3)n2)c1 the results were TWEAK-Fn14 inh inactive, TRPM1 prom inh inactive, HIF-2a inh inactive, Shn3 inh set2 inactive, EBV LMP1 NFkB inactive and TROY NFkB inh inactive.
CCOC(=O)c1ccc(NC(=O)c2nc[nH]c2C(=O)N[C@@H](C)CO)cc1 was read as TWEAK-Fn14 inh inactive, HIF-2a inh inactive, Shn3 inh set2 inactive, EBV LMP1 NFkB inactive and TROY NFkB inh inactive.
CCN(C[C@H]1N[C@@](CC)(C(=O)OC)[C@H]2C(=O)N(C)C(=O)[C@@H]12)S(=O)(=O)c1ccc(C(F)(F)F)cc1 was read as TWEAK-Fn14 inh inactive, TRPM1 prom inh inactive, HIF-2a inh inactive, Shn3 inh set2 inactive, EBV LMP1 NFkB inactive and TROY NFkB inh inactive.
Screening O=C(/C=C/c1ccccc1)NC1CCSC1=O (stereo unspecified) returned TWEAK-Fn14 inh inactive, TRPM1 prom inh inactive, HIF-2a inh inactive, Shn3 inh set2 inactive, EBV LMP1 NFkB inactive and TROY NFkB inh inactive.
For COc1ccc(NC(=O)CN2C(=O)NC(CC(C)C)C2=O)cc1S(=O)(=O)N1CCOCC1 (stereo unspecified) the results were TWEAK-Fn14 inh inactive, TRPM1 prom inh inactive, HIF-2a inh inactive, Shn3 inh set2 inactive, EBV LMP1 NFkB inactive and TROY NFkB inh inactive.
CC[C@H](C)[C@@H](CN[C@H](CCCCNC)CNC)NCC1CCCC1 was read as TWEAK-Fn14 inh inactive, TRPM1 prom inh inactive, HIF-2a inh inactive, Shn3 inh set2 inactive, EBV LMP1 NFkB inactive and TROY NFkB inh inactive.
Cc1ccc(NC(=O)c2ccccc2NS(=O)(=O)c2ccc(F)cc2)cc1S(=O)(=O)N1CCCCC1 was read as TWEAK-Fn14 inh 72.2, TRPM1 prom inh inactive, HIF-2a inh inactive, Shn3 inh set2 inactive, EBV LMP1 NFkB inactive and TROY NFkB inh 60.3.
Screening CCOc1ccc(N2C(=O)CC(Sc3nnnn3-c3ccccc3)C2=O)cc1 (stereo unspecified) returned TWEAK-Fn14 inh inactive, TRPM1 prom inh inactive, HIF-2a inh inactive, Shn3 inh set2 92, EBV LMP1 NFkB inactive and TROY NFkB inh inactive.
COC(=O)C1=C(C)N(Cc2ccccc2)C(=NCCc2c[nH]c3ccccc23)N[C@H]1c1cccc(F)c1 was read as TWEAK-Fn14 inh inactive, TRPM1 prom inh inactive, HIF-2a inh inactive, Shn3 inh set2 98, EBV LMP1 NFkB inactive and TROY NFkB inh inactive.
For Cc1cccc(C(=O)NC(=S)Nc2ccc(S(=O)(=O)N3CCCCC3)cc2)c1 the results were TWEAK-Fn14 inh 51.1, TRPM1 prom inh inactive, HIF-2a inh inactive, Shn3 inh set2 inactive, EBV LMP1 NFkB inactive and TROY NFkB inh inactive.
Screening COc1ccc(OC)c2[nH]c(=O)c(CCNC(=O)c3ccc(S(=O)(=O)N(C)C)cc3)cc12 returned TWEAK-Fn14 inh inactive, TRPM1 prom inh inactive, HIF-2a inh inactive, Shn3 inh set2 inactive, EBV LMP1 NFkB 68.7 and TROY NFkB inh inactive.
Screening CCN1c2ccccc2NC2C1C(C(C)=O)C(=O)N2c1ccc(Cl)cc1 (stereo unspecified) returned TWEAK-Fn14 inh inactive, TRPM1 prom inh 64.5, HIF-2a inh inactive, Shn3 inh set2 inactive, EBV LMP1 NFkB inactive and TROY NFkB inh inactive.
`O=C(c1c[nH]c2ccccc12)C(Cl)c1ccccc1` (stereo unspecified) gave TWEAK-Fn14 inh 78.7, TRPM1 prom inh inactive, HIF-2a inh inactive, Shn3 inh set2 inactive, EBV LMP1 NFkB inactive and TROY NFkB inh inactive.
Screening CN(C)c1ccc(Cl)c(NC(N)=S)c1 returned TWEAK-Fn14 inh inactive, HIF-2a inh inactive, Shn3 inh set2 inactive, EBV LMP1 NFkB inactive and TROY NFkB inh inactive.
CCN(CC)CCn1c(NC(=O)c2ccccc2O)nc2ccccc21 was read as TWEAK-Fn14 inh inactive, TRPM1 prom inh inactive, HIF-2a inh inactive, Shn3 inh set2 inactive, EBV LMP1 NFkB inactive and TROY NFkB inh inactive.
`Nc1cc2sc(-c3ccc(C(=O)O)cc3)nc2cc1Cl` gave TWEAK-Fn14 inh inactive, TRPM1 prom inh inactive, HIF-2a inh inactive, Shn3 inh set2 inactive, EBV LMP1 NFkB inactive and TROY NFkB inh inactive.
`Cc1ccc(C#CC[N+]2(CC#Cc3ccc(C)cc3)CCCCC2)cc1` gave TWEAK-Fn14 inh inactive, TRPM1 prom inh 70.2, HIF-2a inh inactive, Shn3 inh set2 inactive, EBV LMP1 NFkB inactive and TROY NFkB inh inactive.
`O=C(Nc1ccccc1)c1cc2ccccc2c(=O)s1` gave TWEAK-Fn14 inh 57.6, TRPM1 prom inh inactive, HIF-2a inh inactive, Shn3 inh set2 inactive, EBV LMP1 NFkB inactive and TROY NFkB inh inactive.
Screening CCc1ccc(-c2nn(-c3ccccc3)cc2C2SCC(=O)N2Cc2ccco2)cc1 (stereo unspecified) returned TWEAK-Fn14 inh 53, TRPM1 prom inh inactive, HIF-2a inh inactive, Shn3 inh set2 inactive, EBV LMP1 NFkB inactive and TROY NFkB inh inactive.
